Test results reported in PubChem BioAssay (NCI).
About 83,000 compounds went through this panel and 20% of them were active in at least one assay; those are over-represented in the sample as a whole.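 Cell lines were cultured in 96-well plates, exposed to a single compound concentration, and assessed for percent growth 48 hours later.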 Unmarked numbers belong to inactive results. The source made the active and inactive calls. Rule for the calls: active = growth percent below 10; inactive = the rest. *1 amine or outer side, *2 acyl side, *3 side chain or, on linkers, in order; H or OH if unused. Where a SMILES comes first, the peptide text is derived from it. Bridges are numbered along the chain shown (N, C = ends). Roman numbers before positions name the chains, in order. [ ]: non-standard residue; d: D form. Actinocin(1to9) = Cc1c2oc3c(C)ccc(C(=O)[*:2])c3nc-2c(C(=O)[*:1])c(N)c1=O; NMeV = CN[CH](C(=O)O)C(C)C; Sar = CNCC(=O)O

Key:
Assay in all cases: NCI-60 one-dose screen, 48 h (100 = growth as untreated, 0 = no growth, -100 = all killed)
Details in all cases: 10 µM unless noted
NCI-H23 lung = test system: NCI-H23 lung
NCI-H226 lung = test system: NCI-H226 lung
NCI-H322M lung = test system: NCI-H322M lung
HOP-62 NSCLC = test system: HOP-62 NSCLC
NCI-H460 lung = test system: NCI-H460 lung
HOP-92 NSCLC = test system: HOP-92 NSCLC
NCI-H522 lung = test system: NCI-H522 lung
A549/ATCC NSCLC = test system: A549/ATCC NSCLC
786-0 renal = test system: 786-0 renal
DU-145 prostate = test system: DU-145 prostate
K-562 leukemia = test system: K-562 leukemia
MALME-3M melanoma = test system: MALME-3M melanoma
RXF 393 renal = test system: RXF 393 renal
SF-268 CNS = test system: SF-268 CNS
SF-295 CNS = test system: SF-295 CNS
SF-539 CNS = test system: SF-539 CNS
UACC-257 melanoma = test system: UACC-257 melanoma
M14 melanoma = test system: M14 melanoma
MDA-MB-231 breast = test system: MDA-MB-231 breast
COLO 205 colon = test system: COLO 205 colon

SMILES | growth (NCI-H23 lung) | growth (NCI-H226 lung) | growth (NCI-H322M lung) | growth (HOP-62 NSCLC) | growth (NCI-H460 lung) | growth (HOP-92 NSCLC) | growth (NCI-H522 lung) | growth (A549/ATCC NSCLC) | growth (786-0 renal) | growth (DU-145 prostate) | growth (K-562 leukemia) | growth (MALME-3M melanoma) | growth (RXF 393 renal) | growth (SF-268 CNS) | growth (SF-295 CNS) | growth (SF-539 CNS) | growth (UACC-257 melanoma) | growth (M14 melanoma) | growth (MDA-MB-231 breast) | growth (COLO 205 colon)
O=C(Cc1nc2cc(Cl)c(Cl)cc2nc1CC(=O)c1ccccc1)c1ccccc1 | 77.3% | 70.4% | 80.9% | 70.5% | 73.4% | 67.3% | 58.2% | 74.4% | 67.6% | 82.5% | 47.4% | 67.5% | 81.1% | 79.2% | 69.5% | 62.1% | 93.6% | 75.2% | – | –
O=C1CSC(=S)N1Cc1cccnc1 | 101% | 109% | 85.7% | 78.4% | 106% | 83.9% | 36.8% | 95.4% | 44.6% | 25% | 7.08% (active) | 102% | – | 107% | 120% | 93.6% | 59.5% | 85.1% | 106% | –
O=C1C=CC(=O)N1c1cccc2c1CCCC2 | 106% | 96.4% | 91.9% | 105% | 109% | 84.2% | 11.6% | 104% | 105% | 103% | 57.1% | 85.5% | 94.1% | 101% | 90.6% | 105% | 103% | 110% | 106% | –
COc1ccc2c(c1)c(CC(=O)O)c(C)n2C(=O)c1ccc(Cl)cc1 | 92.5% | 94.8% | 89.7% | 100% | 101% | 82.8% | 97.5% | – | 77.4% | 107% | 73.5% | 85.1% | 109% | 109% | 68.6% | 114% | 109% | 95.7% | 102% | 128%
Oc1c(Cl)cc(Cl)cc1C=NCC1CCC(CN=Cc2cc(Cl)cc(Cl)c2O)CC1 (stereo not given) | 102% | 97% | 75.5% | 95.1% | 108% | 76.6% | 91.6% | 106% | 96.7% | 104% | 66.8% | 89.6% | 90.9% | 70.9% | 98% | 89.3% | 111% | 90.4% | – | –
CCC(C)C1NC(=O)C(NC(=O)c2c3nc4c(C(=O)NC5C(=O)NC(C(C)CC)C(=O)N6CCCC6C(=O)N(C)CC(=O)N(C)C(C(C)C)C(=O)OC5C)ccc(C)c4oc-3c(C)c(=O)c2N)C(C)OC(=O)C(C(C)C)N(C)C(=O)CN(C)C(=O)C2CCCN2C1=O (stereo not given) (I: TIP[Sar][NMeV] / II: TIP[Sar][NMeV]; ester I:1-I:C, II:1-II:C; linker I:N-II:N via Actinocin(1to9); configuration not given here) | -51.1% (active) | -16% (active) | -2.5% (active) | -43.6% (active) | -19.6% (active) | -16.6% (active) | -45.5% (active) | – | -20.8% (active) | 15.5% | 1.13% (active) | -74.1% (active) | 1.32% (active) | -11.7% (active) | -11.3% (active) | -36.9% (active) | -8.32% (active) | -95.6% (active) | -12.7% (active) | -67.6% (active)
CCOC(=O)c1cc(CC)sc1NC(=O)CC(C)=O | 43.2% | 70.1% | 95.3% | 73% | 50.9% | 59% | 34.4% | – | 54.5% | 48.2% | 21.8% | 62.2% | 61.7% | 60.1% | 43.2% | 56.1% | 95.6% | – | 54.9% | 90.2%
Oc1ccc2ccccc2c1N=Nc1nccs1 | 40% | -0.189% (active) | 15.7% | 20.2% | 10.2% | 46.9% | 178% | 43.6% | -40.2% (active) | 20.5% | 10.4% | 29.2% | 47.3% | 1.32% (active) | 31.4% | 15.2% | 66% | 26.3% | 28.8% | –
NC(CS/C(Cl)=C/Cl)C(=O)O (stereo not given) | 97.6% | 86.9% | 73.5% | -3.21% (active) | -45.9% (active) | 83.3% | 93.4% | -52.9% (active) | 105% | – | 89.2% | 89.6% | 105% | 99.3% | 9.28% (active) | 104% | 78.3% | 58.2% | 88.1% | –
CN(C)CCN(C)CC(C)(C)C(=O)/C=C/c1ccc(Cl)c(Cl)c1 | -83.2% [100 µM] (active) | -64.1% [100 µM] (active) | -98.4% [100 µM] (active) | -92.9% [100 µM] (active) | -72.8% [100 µM] (active) | -89.4% [100 µM] (active) | -89.5% [100 µM] (active) | – | -93.6% [100 µM] (active) | -99.2% [100 µM] (active) | -21.1% [100 µM] (active) | -95.5% [100 µM] (active) | -95.1% [100 µM] (active) | -54.8% [100 µM] (active) | -97.9% [100 µM] (active) | -99.3% [100 µM] (active) | -90.4% [100 µM] (active) | -92% [100 µM] (active) | -98% [100 µM] (active) | -90.3% [100 µM] (active)
COC(=O)[C@]1(C)CCC[C@]2(C)c3ccc(C(C)C)cc3C(=O)[C@@H](Br)[C@@H]12 | 90.3% | 81.7% | 118% | 94.3% | 106% | 82.6% | 80.8% | 90.1% | 94.8% | 102% | 72.4% | – | 74.2% | 102% | 91.4% | 98.2% | 92.5% | – | 82.9% | –
O=C1/C(=C\c2ccc([N+](=O)[O-])cc2)CS(=O)(=O)C/C1=C/c1ccc([N+](=O)[O-])cc1 | -83.2% (active) | -67.2% (active) | -93.7% (active) | -95.2% (active) | -54.5% (active) | -79.1% (active) | -79.9% (active) | -50% (active) | -96.5% (active) | -78.2% (active) | -27.8% (active) | -62.7% (active) | -100% (active) | -49% (active) | -16% (active) | -64% (active) | -89.8% (active) | -92.2% (active) | -86.9% (active) | –
N#CC1c2ccccc2C=CN1C(=O)CCCl (stereo not given) | 94.2% | 94.1% | 93.8% | 99.8% | 106% | 60.7% | -71.6% (active) | 96.2% | 82% | 77.7% | 32.3% | 5.05% (active) | – | 104% | – | 104% | 79.9% | 97.3% | 103% | –
CC1(C)CCCC2=C1C(=O)N(SC(Cl)(Cl)Cl)C2=O | 101% | 93.6% | 101% | 98.2% | 109% | 89.5% | -73.2% (active) | – | 95% | 102% | 43.1% | 75.9% | 90% | 103% | 84.5% | 95.9% | 97.2% | 93.6% | 95.9% | 69.8%
CCN(CC)CC(O)c1cc(-c2ccc(Cl)cc2)nc2cc(Cl)ccc12 (stereo not given) | 70.8% | 78.5% | 79.2% | 54.6% | -0.34% (active) | 19.3% | -70.4% (active) | – | 46.3% | 17.9% | -27.2% (active) | 43% | 28.9% | 42.1% | 31.7% | 18% | -59.8% (active) | – | -3.65% (active) | -73% (active)
